hDAT+cocaine – changed human dopamine transporter uptake under cocaine IC80 | Q01959 | LLC-PK1 hDAT cells, [14C]-dopamine uptake with cocaine IC80; actives deviate in either direction | 1.3% of 110,000 active | B-score at 10 µM | AID 449768;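 active = Z score or B-score, a plate-position-corrected score, falls beyond the plate's 99.7% confidence bounds, in either direction; inactive = both scores lie inside the 99.7% bounds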
CYP2C9 activ – increases human cytochrome P450 2C9 activity; P11712; recombinant CYP2C9, luciferin-H conversion, luminescence; stronger effect = higher value; factor 1 = untreated enzyme, 0 = blocked; activation factor at 5 µM; 1.4% of 96,000 active;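 active = activation factor of 2 or more for CYP2C9 at a 5 µM dose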
Target sequence (P11712 whole entry, looked up): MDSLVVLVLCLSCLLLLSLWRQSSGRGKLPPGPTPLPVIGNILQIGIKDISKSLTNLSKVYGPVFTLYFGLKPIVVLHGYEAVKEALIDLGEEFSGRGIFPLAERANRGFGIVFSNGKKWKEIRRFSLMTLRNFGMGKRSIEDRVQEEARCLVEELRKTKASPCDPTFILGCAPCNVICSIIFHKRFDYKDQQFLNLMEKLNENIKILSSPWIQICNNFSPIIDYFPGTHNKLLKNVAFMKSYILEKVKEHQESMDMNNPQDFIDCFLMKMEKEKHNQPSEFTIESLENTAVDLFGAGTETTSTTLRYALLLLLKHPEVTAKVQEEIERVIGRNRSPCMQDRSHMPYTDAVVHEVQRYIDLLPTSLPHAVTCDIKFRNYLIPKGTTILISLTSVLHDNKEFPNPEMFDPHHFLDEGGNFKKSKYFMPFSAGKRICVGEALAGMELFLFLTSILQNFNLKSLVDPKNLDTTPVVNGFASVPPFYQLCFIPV
CYP2C19 act – activators of human cytochrome P450 2C19; recombinant CYP2C19, luciferin-H EGE luminescence; stronger effect = higher value; 0 = fully inhibited enzyme, 1 = untreated enzyme; activation factor at 5 µM; 96,000 tested, under 10 active; AID 1025;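 active = activation factor of at least 2 at 5 µM in the primary screen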
D1 allo mod – allosterically modulates the human D1 dopamine receptor; 5.9% of 58,000 active; P21728; HEK293 D1, CRE-luciferase, dopamine EC30 potentiation; actives deviate in either direction; B-score at 10 µM;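 active = luminescence count or its row- and column-corrected plate score outside the 99.7% band of the plate's sample wells, on either side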
CYP2C19 inh – inhibitors of human CYP2C19; 21% of 96,000 active; AID 778; P33261; CYP2C19 Supersomes, luciferin-H EGE luminescence, 30 min; inhibition, % at 5 µM;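 active = CYP2C19 inhibition above a set limit at 5 µM in the primary screen, cut at about 50% in these data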
CYP2C9 inhib – inhibitors of human CYP2C9 | 20% of 96,000 active | P11712 | inhibition, % at 5 µM | CYP2C9 Supersomes, luciferin-H conversion, luminescence;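 active = blocking of liver enzyme CYP2C9 beyond about 50% at 5 µM, limit read from the data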
Of the large screens only hits and unclear results are named; the others gave an inactive call. Sampled rows, rich in hits. Any-hit rate of the full collection: about 28%.

Cc1cc(OCC(=O)NCC(C)C)cc(C)c1Br	none (no result: D1 allo mod)
Cc1ccc(NC(=O)CN(C)S(=O)(=O)c2cccs2)cc1C	CYP2C19 inh 79 (no result: D1 allo mod)
COc1ccc(-n2c(NCCN(C)C)nc3sc4c(c3c2=O)CCCCC4)cc1	none (no result: D1 allo mod)
COc1ccc(CC(=O)NCc2ccccc2)cc1S(=O)(=O)N1CCOCC1	none
COc1ccc(-n2c(Cc3cccn3C)nnc2SCC(=O)Nc2ccc3c(c2)OCCO3)cc1	none
Cc1ccc(C(=O)CC2(O)C(=O)N(Cc3ccc4c(c3)OCO4)c3ccccc32)cc1 (stereo not given)	CYP2C19 inh 53.9
COc1cccc(C2CC(c3cccs3)=NN2C(=O)CSc2nc3c(cnn3-c3ccc(F)cc3)c(=O)[nH]2)c1OC (stereo not given)	hDAT+cocaine 3 (no result: CYP2C9 activ, CYP2C19 act, D1 allo mod, CYP2C19 inh, CYP2C9 inhib)
Cc1nc2sc(C(c3ccc(C(C)C)cc3)N3CCN(CCO)CC3)c(O)n2n1 (stereo not given)	none
CSc1ccc(/C=N/n2nnnc2N)cc1	none
O=C(Nc1ccccc1Cl)c1cccc(NS(=O)(=O)c2ccccc2)c1	CYP2C19 inh 89, CYP2C9 inhib 75 (no result: D1 allo mod)
CCOC(=O)c1ccc2c(c1)nc(SCC(=O)c1cc3ccccc3o1)n2CC	CYP2C9 inhib 78 (no result: D1 allo mod)
CCn1c(SCc2nc3ccccc3c(=O)[nH]2)nnc1-c1ccncc1	CYP2C19 inh 93.8 (no result: D1 allo mod)
CN1CCc2c(c3c(n2C)CCN(C)[C@H]3c2ccccc2F)[C@@H]1c1ccccc1F	none (no result: D1 allo mod)
Cc1cccc(NC(=O)COc2ccc3oc4c(c3c2)CCCC4)n1	CYP2C19 inh 51, CYP2C9 inhib 85 (no result: D1 allo mod)
COc1ccc(C)cc1NC(=O)CN1C(=O)c2ccccc2S1(=O)=O	none
CCOC(=O)C1=C(C)NC(=O)NC1c1ccc(OC)c(Cl)c1 (stereo not given)	none
CC1CCN(S(=O)(=O)c2ccc(NC(=O)Cc3ccccc3)cc2)CC1	CYP2C19 inh 78.0, CYP2C9 inhib 92.3 (no result: D1 allo mod)
COc1ccccc1NC(=O)Cc1csc(NC(=S)Nc2ccccc2)n1	CYP2C9 inhib 66 (no result: D1 allo mod)
O=C1CC(=C(c2ccccc2)c2ccccc2)C(=O)N1CCCCN1CCN(c2ccccc2)CC1	CYP2C9 inhib 73 (no result: D1 allo mod)
CCOC(=O)c1nnn(CC(=O)Nc2cccc(OC)c2)c1C(=O)OCC	CYP2C9 inhib 58.7
Cc1ccccc1NC(=O)NCCCN1CCN(c2ccccc2)CC1	none (no result: D1 allo mod)
O=C(/C=C/c1cccc2ccccc12)NCCC1=CCCCC1	CYP2C9 activ 2.7 (no result: hDAT+cocaine, D1 allo mod)
COc1cccc(S(=O)(=O)Nc2ccc(C(=O)N3CCN(C(=O)c4ccco4)CC3)cc2)c1	none (no result: CYP2C9 activ, CYP2C19 act, CYP2C19 inh, CYP2C9 inhib)
Cc1nc(CS(=O)(=O)c2ccc(Cl)cc2)cc(Sc2ccc(Cl)cc2)n1	CYP2C9 inhib 88 (no result: D1 allo mod)
O=C(CN1CCN(c2ccccc2)CC1)N1N=CCC1c1ccccc1 (stereo not given)	none (no result: D1 allo mod)
COc1ccc(CN(CCN(C)C)Cc2ccccc2)c(OC)c1	CYP2C19 inh 81.5
Cc1ccccc1-c1nnc(NC(=O)c2cc3ccccc3oc2=O)s1	none (no result: CYP2C9 activ, CYP2C19 act, D1 allo mod, CYP2C19 inh, CYP2C9 inhib)
COC(=O)COc1ccc(S(=O)(=O)Nc2ccc(C(N)=O)cc2)cc1	none
Cc1ccc(-c2nnc(N3CCCCC3)c3ccccc23)cc1S(=O)(=O)NCC1CCCO1 (stereo not given)	none (no result: D1 allo mod)
COc1ccc(/C=N/NC2=NCCCCC2)cc1	none (no result: D1 allo mod)
CC1(C)Oc2ccc3ccc(=O)oc3c2/C(=C/NC2CCCCC2)C1=O	none (no result: CYP2C9 activ, CYP2C19 act, D1 allo mod, CYP2C19 inh, CYP2C9 inhib)
COc1ccc(C2CC(c3ccc(Cl)cc3Cl)n3nc(N)nc3N2)cc1 (stereo not given)	none (no result: CYP2C9 activ, CYP2C19 act, CYP2C19 inh, CYP2C9 inhib)
O=C(/C=C/c1ccccc1Cl)NCc1ccco1	CYP2C9 activ 2.3 (no result: D1 allo mod)
O=C(CCNC(=O)Cn1cnc2ccccc2c1=O)NCCC1=CCCCC1	none (no result: D1 allo mod)
N#CC(c1ccc(F)cc1)c1ccc(C(=O)c2ccc(F)cc2)cc1 (stereo not given)	CYP2C9 inhib 77.0 (no result: D1 allo mod)
O=C(CCS(=O)(=O)c1cccc2nsnc12)NC1CCCCC1	none (no result: D1 allo mod)
O=S(=O)(CCOc1ccccc1)c1nc2ccccc2[nH]1	CYP2C19 inh 72.6
CCC(C)NS(=O)(=O)c1ccc(OCC(=O)N2CCC(C)CC2)cc1 (stereo not given)	none (no result: CYP2C9 activ, CYP2C19 act, D1 allo mod, CYP2C19 inh, CYP2C9 inhib)
O=C1CCC(c2ccc(-n3ccnc3)cc2)=NN1	none (no result: CYP2C9 activ, CYP2C19 act, D1 allo mod, CYP2C19 inh, CYP2C9 inhib)
Cc1cc(C)c(C)c(OCc2nc(-c3cccnc3)no2)c1	CYP2C19 inh 68
CSc1ncc(Cl)c(C(=O)C(C#N)c2nc3c(C)cc(C)cc3c(=O)[nH]2)n1 (stereo not given)	none (no result: CYP2C9 activ, CYP2C19 act, CYP2C19 inh, CYP2C9 inhib)
Cc1cc(C)n(Cc2ccc(Cl)c(Cl)c2)c(=O)c1S(=O)(=O)c1ccccc1	none (no result: hDAT+cocaine, D1 allo mod)
CSCCC1NC2(C(=O)Nc3c(C)cc(Cl)cc32)[C@@H]2C(=O)N(C3CCCC3)C(=O)[C@H]12 (stereo not given in full)	CYP2C9 inhib 60.0
O=C(CCCSc1nc2ccccc2[nH]1)Nc1nnc(-c2ccccc2)o1	CYP2C9 inhib 51.7
Cc1cc(C)n(Cc2ccc(NC(=O)c3nn(C)cc3[N+](=O)[O-])cc2)n1	none (no result: D1 allo mod)

Compound activity (PubChem)
